Results taken from ChEMBL document CHEMBL2218924, “A broad activity screen in support of a chemogenomic map for kinase signalling research and drug discovery” (Biochem J, 2013).

How the values were obtained:
[1] = molecular target: T1, Testis-specific serine/threonine-protein kinase 1 (Homo sapiens) (UniProt Q9BXA7); conditions: at 1 µM
T1 sequence (whole entry): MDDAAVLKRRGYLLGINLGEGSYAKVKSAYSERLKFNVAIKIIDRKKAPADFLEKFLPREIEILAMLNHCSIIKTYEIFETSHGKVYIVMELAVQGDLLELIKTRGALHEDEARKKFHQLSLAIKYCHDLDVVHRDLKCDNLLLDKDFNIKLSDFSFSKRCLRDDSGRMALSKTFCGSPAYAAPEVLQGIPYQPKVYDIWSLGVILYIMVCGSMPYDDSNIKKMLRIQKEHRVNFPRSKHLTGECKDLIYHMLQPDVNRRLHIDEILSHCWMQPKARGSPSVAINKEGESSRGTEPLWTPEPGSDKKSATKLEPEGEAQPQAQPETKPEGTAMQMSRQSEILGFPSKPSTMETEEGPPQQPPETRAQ

[2] = molecular target: T1, Testis-specific serine/threonine-protein kinase 1 (Homo sapiens); conditions: at 10 µM
[3] = molecular target: T2, Testis-specific serine/threonine-protein kinase 2 (Homo sapiens) (UniProt Q96PF2); conditions: at 10 µM
T2 sequence (whole entry): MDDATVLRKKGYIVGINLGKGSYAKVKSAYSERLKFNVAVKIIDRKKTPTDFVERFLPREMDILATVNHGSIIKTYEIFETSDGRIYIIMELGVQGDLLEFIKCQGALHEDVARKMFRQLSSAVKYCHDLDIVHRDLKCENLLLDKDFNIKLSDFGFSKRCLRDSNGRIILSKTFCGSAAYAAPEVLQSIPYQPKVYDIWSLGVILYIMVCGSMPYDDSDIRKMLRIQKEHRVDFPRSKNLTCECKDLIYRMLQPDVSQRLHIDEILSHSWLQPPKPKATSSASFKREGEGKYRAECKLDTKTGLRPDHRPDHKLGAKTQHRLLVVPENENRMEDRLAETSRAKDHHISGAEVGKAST

[4] = molecular target: T3, Tyrosine-protein kinase Tec (Homo sapiens) (UniProt P42680); conditions: at 1 µM
T3 sequence (whole entry): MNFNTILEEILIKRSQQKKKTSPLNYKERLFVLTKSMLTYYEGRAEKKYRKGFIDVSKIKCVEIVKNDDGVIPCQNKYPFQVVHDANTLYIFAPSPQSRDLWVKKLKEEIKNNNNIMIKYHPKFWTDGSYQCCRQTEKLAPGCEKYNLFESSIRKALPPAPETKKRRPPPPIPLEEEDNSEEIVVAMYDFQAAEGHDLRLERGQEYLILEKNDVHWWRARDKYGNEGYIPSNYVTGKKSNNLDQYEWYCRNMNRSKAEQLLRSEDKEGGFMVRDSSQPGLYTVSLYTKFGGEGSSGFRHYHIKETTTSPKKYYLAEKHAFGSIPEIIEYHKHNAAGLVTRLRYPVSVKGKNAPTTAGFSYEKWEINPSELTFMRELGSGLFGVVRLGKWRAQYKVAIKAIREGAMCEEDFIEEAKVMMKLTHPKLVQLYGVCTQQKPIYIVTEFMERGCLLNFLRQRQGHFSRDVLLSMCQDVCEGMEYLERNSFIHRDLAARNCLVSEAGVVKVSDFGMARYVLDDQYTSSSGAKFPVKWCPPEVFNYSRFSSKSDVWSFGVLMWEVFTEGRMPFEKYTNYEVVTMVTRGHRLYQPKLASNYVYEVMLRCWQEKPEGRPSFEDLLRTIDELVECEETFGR

[5] = molecular target: T3, Tyrosine-protein kinase Tec (Homo sapiens); conditions: at 10 µM
[6] = molecular target: Angiopoietin-1 receptor (Homo sapiens) (UniProt Q02763); conditions: at 1 µM
[7] = molecular target: Angiopoietin-1 receptor (Homo sapiens) (UniProt Q02763); conditions: at 10 µM
[8] = molecular target: High affinity nerve growth factor receptor (Homo sapiens) (UniProt P04629); conditions: at 1 µM
[9] = molecular target: High affinity nerve growth factor receptor (Homo sapiens) (UniProt P04629); conditions: at 10 µM
[10] = molecular target: BDNF/NT-3 growth factors receptor (Homo sapiens) (UniProt Q16620); conditions: at 1 µM
Sequence of BDNF/NT-3 growth factors receptor (Homo sapiens) (Q16620 32-822 limits assumed): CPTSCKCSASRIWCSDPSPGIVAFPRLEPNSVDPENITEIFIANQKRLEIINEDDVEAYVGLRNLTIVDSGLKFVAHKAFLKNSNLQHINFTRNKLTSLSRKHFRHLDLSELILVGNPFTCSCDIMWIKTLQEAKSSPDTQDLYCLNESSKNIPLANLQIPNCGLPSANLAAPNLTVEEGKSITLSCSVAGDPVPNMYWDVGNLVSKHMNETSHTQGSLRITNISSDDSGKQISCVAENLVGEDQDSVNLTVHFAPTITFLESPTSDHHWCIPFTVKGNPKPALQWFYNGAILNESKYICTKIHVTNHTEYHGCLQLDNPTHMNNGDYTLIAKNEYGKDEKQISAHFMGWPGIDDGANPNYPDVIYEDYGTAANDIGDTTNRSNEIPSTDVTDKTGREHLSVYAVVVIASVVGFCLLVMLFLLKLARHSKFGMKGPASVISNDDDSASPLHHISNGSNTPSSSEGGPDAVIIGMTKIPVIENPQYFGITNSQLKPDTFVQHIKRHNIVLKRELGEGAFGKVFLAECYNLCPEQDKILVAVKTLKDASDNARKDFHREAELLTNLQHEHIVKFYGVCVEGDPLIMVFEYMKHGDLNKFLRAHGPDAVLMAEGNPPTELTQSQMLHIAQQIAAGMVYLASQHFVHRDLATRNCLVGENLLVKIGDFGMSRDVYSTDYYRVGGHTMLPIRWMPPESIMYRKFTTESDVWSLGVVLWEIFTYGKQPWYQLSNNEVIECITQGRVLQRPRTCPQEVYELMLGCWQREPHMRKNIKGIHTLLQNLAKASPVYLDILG

Sequence of High affinity nerve growth factor receptor (Homo sapiens) (P04629 33-796 limits assumed): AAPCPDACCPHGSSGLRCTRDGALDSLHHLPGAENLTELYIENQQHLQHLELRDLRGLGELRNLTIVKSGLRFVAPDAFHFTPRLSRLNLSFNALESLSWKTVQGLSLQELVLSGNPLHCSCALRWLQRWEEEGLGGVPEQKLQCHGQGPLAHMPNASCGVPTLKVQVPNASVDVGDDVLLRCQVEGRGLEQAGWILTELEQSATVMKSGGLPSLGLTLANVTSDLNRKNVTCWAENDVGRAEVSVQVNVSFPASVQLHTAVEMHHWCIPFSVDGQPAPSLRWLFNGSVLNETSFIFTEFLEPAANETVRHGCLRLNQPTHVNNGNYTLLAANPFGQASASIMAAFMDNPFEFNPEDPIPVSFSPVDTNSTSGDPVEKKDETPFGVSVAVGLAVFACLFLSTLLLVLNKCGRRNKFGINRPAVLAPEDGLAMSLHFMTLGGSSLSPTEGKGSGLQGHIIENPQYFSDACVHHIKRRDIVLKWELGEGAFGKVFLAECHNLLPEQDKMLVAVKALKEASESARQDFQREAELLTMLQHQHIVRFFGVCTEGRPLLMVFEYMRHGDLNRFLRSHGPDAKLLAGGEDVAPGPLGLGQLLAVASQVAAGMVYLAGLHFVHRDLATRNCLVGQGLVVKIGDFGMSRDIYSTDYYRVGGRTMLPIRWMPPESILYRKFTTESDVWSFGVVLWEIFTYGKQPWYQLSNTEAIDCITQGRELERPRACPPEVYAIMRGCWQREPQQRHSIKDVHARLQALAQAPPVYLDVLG
Sequence of Angiopoietin-1 receptor (Homo sapiens) (Q02763 whole entry): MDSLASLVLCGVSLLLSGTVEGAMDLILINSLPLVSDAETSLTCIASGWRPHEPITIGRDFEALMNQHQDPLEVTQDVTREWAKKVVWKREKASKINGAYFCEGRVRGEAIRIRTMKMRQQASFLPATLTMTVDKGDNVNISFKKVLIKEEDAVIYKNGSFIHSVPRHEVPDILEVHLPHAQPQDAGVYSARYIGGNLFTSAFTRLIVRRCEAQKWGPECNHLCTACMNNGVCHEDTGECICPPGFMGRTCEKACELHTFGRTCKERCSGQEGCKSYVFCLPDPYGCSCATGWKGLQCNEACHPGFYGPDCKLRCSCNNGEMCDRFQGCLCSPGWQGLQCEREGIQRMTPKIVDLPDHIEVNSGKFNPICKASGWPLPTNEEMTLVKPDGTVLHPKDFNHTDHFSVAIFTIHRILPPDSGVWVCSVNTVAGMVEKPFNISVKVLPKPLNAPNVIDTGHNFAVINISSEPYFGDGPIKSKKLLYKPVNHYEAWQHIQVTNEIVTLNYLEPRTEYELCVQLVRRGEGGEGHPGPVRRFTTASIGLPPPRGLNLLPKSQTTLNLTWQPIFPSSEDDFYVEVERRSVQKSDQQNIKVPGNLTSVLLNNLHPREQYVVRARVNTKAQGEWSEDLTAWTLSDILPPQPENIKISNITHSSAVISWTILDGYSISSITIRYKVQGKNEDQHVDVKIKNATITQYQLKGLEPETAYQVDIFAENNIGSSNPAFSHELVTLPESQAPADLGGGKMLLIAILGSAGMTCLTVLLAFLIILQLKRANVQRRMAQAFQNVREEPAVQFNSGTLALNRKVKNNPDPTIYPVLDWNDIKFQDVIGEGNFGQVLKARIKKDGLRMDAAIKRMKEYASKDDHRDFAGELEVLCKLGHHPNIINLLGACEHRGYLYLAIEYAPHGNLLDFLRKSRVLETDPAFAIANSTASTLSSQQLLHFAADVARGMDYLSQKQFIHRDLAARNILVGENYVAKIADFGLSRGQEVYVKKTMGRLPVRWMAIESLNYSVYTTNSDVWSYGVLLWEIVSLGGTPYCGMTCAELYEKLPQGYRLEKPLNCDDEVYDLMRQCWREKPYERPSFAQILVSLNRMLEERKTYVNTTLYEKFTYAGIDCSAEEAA

SMILES | residual activity [1] [%] | residual activity [2] [%] | residual activity [3] [%] | residual activity [4] [%] | residual activity [5] [%] | residual activity [6] [%] | residual activity [7] [%] | residual activity [8] [%] | residual activity [9] [%] | residual activity [10] [%]
COc1ccc(CNc2nc(N(CCO)CCO)nc3c2ncn3C(C)C)cc1 | 86 | 70 | 87 | 103 | 79 | 101 | 80 | 75 | 56 | 72
O=C(Nc1cccc(Nc2cc(Nc3cccc(C(F)(F)F)c3)ncn2)c1)C1CC1 | 101 | 87 | 77 | 96 | 27 | 60 | 70 | 68 | 9 | 76
COc1ccc(OC)c2c(=S)c3ccccc3[nH]c12 | 90 | 94 | 90 | 92 | 84 | 94 | 94 | 78 | 57 | 88
O=c1cc(-c2cccc3c2Sc2ccccc2S3)oc(N2CCOCC2)c1 | 92 | 98 | 90 | 94 | 75 | 101 | 61 | 114 | 95 | 75
CNc1cc2c(Nc3cccc(Br)c3)ncnc2cn1 | 93 | 90 | 103 | 96 | 52 | 90 | 89 | 69 | 53 | 64
NC(=O)c1ccc2[nH]c(-c3ccc(Oc4ccc(Cl)cc4)cc3)nc2c1 | 101 | 80 | 95 | 106 | 92 | 109 | 131 | 78 | 54 | 103
CO[C@H]1C[C@@H]2CC[C@@H](C)[C@@](O)(O2)C(=O)C(=O)N2CCCC[C@H]2C(=O)O[C@H]([C@H](C)C[C@@H]2CC[C@@H](O)[C@H](OC)C2)CC(=O)[C@H](C)/C=C(\C)[C@@H](O)[C@@H](OC)C(=O)[C@H](C)C[C@H](C)/C=C/C=C/C=C/1C | 86 | 80 | 106 | 96 | 90 | 79 | 96 | 89 | 41 | 102
COc1cc2ncnc(N3CCN(C(=O)Nc4ccc(Oc5ccccc5)cc4)CC3)c2cc1OC | 88 | 76 | 117 | 83 | 98 | 69 | 69 | 71 | 30 | 39
Nc1nc(Nc2ccc(S(N)(=O)=O)cc2)nn1C(=S)Nc1c(F)cccc1F | 16 | 12 | 12 | 78 | 23 | -1 | -2 | 0 | -1 | 0
O=C1NC(=O)/C(=C\c2ccc3nccnc3c2)S1 | 92 | 58 | 86 | 98 | 79 | 75 | 83 | 127 | 96 | 126
CC[n+]1c(/C=C/N(C)c2ccccc2)n(-c2ccccc2)c2ccc(-c3nc4ccccc4s3)cc21 | 102 | 73 | 78 | 77 | 27 | 103 | 30 | 85 | 34 | 67
Cc1nc(-c2ccccc2)c(-c2ccncc2)o1 | 100 | 88 | 98 | 103 | 42 | 100 | 122 | 117 | 95 | 55
Cc1cc2ncc(-c3ccccc3)nc2cc1C | 101 | 97 | 91 | 90 | 71 | 98 | 89 | 106 | 81 | 94
Ic1cccc(CSc2nnc(-c3ccncc3)o2)c1 | 78 | 86 | 82 | 90 | 64 | 104 | 84 | 87 | 64 | 32
Cn1cnc2cc3c(Nc4cccc(Br)c4)ncnc3cc21 | 99 | 96 | 106 | 82 | 73 | 74 | 34 | 87 | 82 | 107
CC#CC(=O)Nc1cc2c(Nc3ccc(F)c(Cl)c3)ncnc2cn1 | 98 | 81 | 82 | 62 | 70 | 52 | 57 | 91 | 111 | 110
O=c1c2ccccc2[nH]c(=S)n1CCN1CCC(=C(c2ccc(F)cc2)c2ccc(F)cc2)CC1 | 101 | 86 | 70 | 94 | 44 | 87 | 59 | 82 | 87 | 44
